# Results filed as inconclusive are left out. A call without a number means that no potency is given here. A number with no mark means an inactive call. Activity calls are given as the source filed them. Calls come from the whole dose curve; as a rule, active = well fitted curve in the direction sought with a large enough effect; inconclusive = small, poorly fitted or top-dose-only effect, or another doubt; inactive = no such curve, though single readings can be large; an effect the other way counts as inactive or inconclusive.
# Experiments:
# CRL-7250 = normal cell line; experiment: Cytotoxic Profiling of Annotated Libraries Using Quantitative High-Throughput Screening (AID 1296008); conditions: Five cell lines viability, CellTiter-Glo ATP luminescence, 48-72 h; max response: active compounds read low; note: nearly all actives have a fitted effect of over 60% in size; note: potency is the fitted concentration of half-maximal effect
# In short: (§1)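 Cytotoxicity was measured as CellTiter-Glo ATP luminescence, read after 10 min at room temperature. Compound treatment of the cells lasted 48 or 72 hr at 37 degrees Celsius in a qHTS format.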
# HEK293 = experiment: as above; conditions: Five cell lines viability, CellTiter-Glo ATP luminescence, 48-72 h; max response: active compounds read low
# In short: as §1
# HaCat = experiment: as above; conditions: Five cell lines viability, CellTiter-Glo ATP luminescence, 48-72 h; max response: active compounds read low
# In short: as §1
# KB-3-1 = experiment: as above; conditions: Five cell lines viability, CellTiter-Glo ATP luminescence, 48-72 h; max response: active compounds read low
# In short: as §1
# NIH3T3 [1] = experiment: as above; conditions: Five cell lines viability, CellTiter-Glo ATP luminescence, 48-72 h; max response: active compounds read low
# In short: as §1
# NIH3T3 [2] = experiment: qHTS assay to identify novel small-molecules to repurpose for Merkel cell carcinoma treatment (AID 1296009); conditions: MCC and control cell lines, CellTiter-Glo viability, 72 h; at 44.8 µM (top of the series) unless noted; note: nearly all actives have a fitted effect of over 60% in size
# In short: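 After compound transfer in DMSO, plates were kept 72 hr at 37 degree celsius. Luminescent ATP signal from CellTiter-Glo served as viability measure, normalized against DMSO and no-cell controls.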
# C33A = experiment: Primary qHTS to identify gynecologic anti-cancer compounds using libraries of approved drugs and bioactive compounds (AID 1345084); conditions: Gynecologic cancer cell panel viability, ATPlite luminescence, 48 h; series mostly up to 57.5 µM; note: nearly all actives have a fitted effect of over 55% in size
# In short: (§2)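 Luminescence from the ATPlite ATP-monitoring reagent indicates viable cell number; lower signal means cytotoxicity. Cells received compound 16 h after seeding and were exposed for 48 h across five concentrations.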
# CAOV3 = experiment: as above; conditions: Gynecologic cancer cell panel viability, ATPlite luminescence, 48 h; series mostly up to 57.5 µM
# In short: as §2
# CASKI = experiment: as above; conditions: Gynecologic cancer cell panel viability, ATPlite luminescence, 48 h; series mostly up to 57.5 µM
# In short: as §2
# Es-2 = experiment: as above; conditions: Gynecologic cancer cell panel viability, ATPlite luminescence, 48 h; series mostly up to 57.5 µM
# In short: as §2
# HeLa = experiment: as above; conditions: Gynecologic cancer cell panel viability, ATPlite luminescence, 48 h; series mostly up to 57.5 µM
# In short: as §2
# Hek293T = experiment: as above; conditions: Gynecologic cancer cell panel viability, ATPlite luminescence, 48 h, control line for the selectivity index; series mostly up to 57.5 µM
# In short: as §2
# JEG-3 = experiment: as above; conditions: Gynecologic cancer cell panel viability, ATPlite luminescence, 48 h; series mostly up to 57.5 µM
# In short: as §2
# OV90 = experiment: as above; conditions: Gynecologic cancer cell panel viability, ATPlite luminescence, 48 h; series mostly up to 57.5 µM
# In short: as §2
# PA-1 = experiment: as above; conditions: Gynecologic cancer cell panel viability, ATPlite luminescence, 48 h; series mostly up to 57.5 µM
# In short: as §2
SMILES,max response (CRL-7250),max response (HEK293),max response (HaCat),max response (KB-3-1),outcome (NIH3T3 [1]),outcome (NIH3T3 [2]),Potency (C33A),Potency (CAOV3),outcome (CASKI),Potency (Es-2),Potency (HeLa),Potency (Hek293T),Potency (JEG-3),Potency (OV90),Potency (PA-1),outcome (CRL-7250),outcome (KB-3-1),Potency (HEK293)
Cc1ccccc1-c1cc(N2CCN(C)CC2)ncc1N(C)C(=O)C(C)(C)c1cc(C(F)(F)F)cc(C(F)(F)F)c1,1.9%,-6.53%,-0.694%,-5.47%,inactive,inactive,inactive,inactive,inactive,inactive,inactive,inactive,inactive,inactive,inactive,–,–,–
C=C(C(=O)O)[C@H]1C[C@]2(C)C(=O)CC[C@]23O[C@H]1C[C@@H]3C,-1.57%,-7.61%,1.8%,4.05%,inactive,inactive,inactive,inactive,inactive,inactive,inactive,inactive,inactive,inactive,inactive,–,–,–
CC(=O)OC1(C)CC(O)C2(O)C=COC(OC3OC(CO)C(O)C(O)C3O)C12 (stereo not given),–,4.36%,0.0573%,3.54%,inactive,inactive [at 17.4 µM],inactive,inactive,inactive,inactive,inactive,inactive,inactive,inactive,inactive,inactive,–,–
CC(C)C(O)(CO)CCO[C@@H]1O[C@H](CO[C@H]2OC[C@](O)(CO)[C@H]2O)[C@@H](O)[C@H](O)[C@H]1O (stereo not given in full),2.62%,-11.4%,-9.77%,4.64%,inactive,inactive [at 17.4 µM],inactive,inactive,inactive,inactive,inactive,inactive,inactive,inactive,inactive,–,–,–
CC(C(=O)Nc1cc(C#N)ccc1CCCC(=O)O)c1ccc(F)c2ccccc12 (stereo not given),-4.54%,-6.85%,-4.32%,5.51%,inactive,inactive,inactive,inactive,inactive,inactive,inactive,inactive,inactive,inactive,inactive,–,–,–
C=C1C(=O)OC2CC(COC(=O)C(C)C)=C(C(C)CCCOC(C)=O)[C@@H](OC(C)=O)C12 (stereo not given in full),-4.9%,5%,4.28%,–,inactive,inactive [at 17.4 µM],inactive,inactive,inactive,inactive,inactive,inactive,inactive,inactive,inactive,–,inactive,–
COc1cc(/C=C/C(=O)O[C@@H]2C[C@@](O)(C(=O)O)C[C@@H](O)[C@@H]2O)ccc1O,-0.566%,0.393%,-12%,0.239%,inactive,inactive,inactive,inactive,inactive,inactive,inactive,inactive,inactive,inactive,inactive,–,–,–
Cc1nc2cc(-c3cc(F)cc(C#N)c3)ccc2s1,-5.31%,-12.9%,-10.9%,0.518%,inactive,inactive,inactive,inactive,inactive,inactive,inactive,inactive,inactive,inactive,inactive,–,–,–
O=C(Nc1cc(-c2ccccc2)nn1-c1ccccc1F)c1ccc([N+](=O)[O-])cc1,-9.65%,–,2.32%,-2.53%,inactive,inactive,inactive,inactive,inactive,inactive,inactive,inactive,inactive,inactive,inactive,–,–,23.1 µM (active)
CC1(C)CC[C@]2(C(=O)O)CC[C@]3(C)C(=CCC4[C@@]5(C)CC[C@H](O[C@@H]6O[C@H](C(=O)O)[C@@H](O)[C@H](O)[C@H]6O)C(C)(C)C5CC[C@]43C)C2C1 (stereo not given in full),-10.5%,-9.32%,-12.1%,4.15%,inactive,inactive [at 17.4 µM],inactive,inactive,inactive,inactive,inactive,inactive,inactive,inactive,inactive,–,–,–
Fc1cccc(CN(C2=NCCN2)c2c(Cl)cccc2Cl)c1,-5.57%,-13.5%,0.445%,5.56%,inactive,inactive,inactive,inactive,inactive,inactive,inactive,inactive,inactive,inactive,inactive,–,–,–

# From PubChem BioAssay (NCATS)
